In ChEMBL document CHEMBL1157539, “Thousands of chemical starting points for antimalarial lead identification” (Nature, 2010):

tested on: Plasmodium falciparum; assay: GSK_TCMDC: Inhibition of Plasmodium falciparum Dd2 in whole red blood cells, using parasite LDH activity as an index of growth. Test compounds present at 2uM; type: functional

| SMILES | Inhibition |
| --- | --- |
| COC(=O)Cn1c(C2CCN(CC3CCN(C(=O)/C=C/c4ccc(Cl)c(Cl)c4)CC3)CC2)nc2ccccc21 | 2% |
| Br.COc1ccc(CCCON2C(=N)N=C(N)NC2(C)C)cc1 | 94% |
| O=C(Nc1cccc(CN2CCN(C(=O)c3cccc(F)c3)CC2)c1)c1ccco1.O=C(O)C(F)(F)F | 55% |
| COc1ccc(OC)c(-c2cccc(-c3cccc(NC(=O)c4ccc([N+](=O)[O-])o4)c3)n2)c1 | 97% |
| CCOc1cc(N)c2nc3ccc([N+](=O)[O-])cc3cc2c1 | 78% |
| Cc1cccc(CNc2nc(C)cc(NCCC(=O)Nc3ccccc3)n2)c1.O=C(O)C(F)(F)F | 54% |
| CC(C)c1cc(Oc2c(I)cc(CCNCc3ccccc3)cc2I)ccc1O.Cl | 54% |
| CC1CN(c2cnn(Cc3cccc(NC(=O)Nc4ccc(F)cc4[N+](=O)[O-])c3)c(=O)c2Cl)CC(C)N1.O=C(O)C(F)(F)F (stereo unspecified) | 13% |
| Cc1ccc(Cl)cc1N1CCN(CCCNC(=O)C2CCN(c3nc4ccccc4[nH]3)CC2)CC1 | 0% |
| COc1cc(CNc2ncc(-c3ccsc3)c(-c3nccs3)n2)cc(OC)c1 | 82% |
| CC(C)NC[C@@H](O)[C@H](Cc1ccccc1)NC(=O)c1cc2c3c(c1)c(C(C)C)cn3CCS(=O)(=O)N2C.O=CO | 99% |
| Cc1c(CCC#N)c(NCc2ccccc2)n2c(nc3ccccc32)c1C#N | 99% |
| N#Cc1cccc(CN2CCCN(Cc3ccc(C(=O)Nc4ccc(Cl)cc4)cc3)CC2)c1.O=C(O)C(F)(F)F | 21% |
| CC(C)(C)NCCN(Cc1ccc(-c2ccc(C(F)(F)F)cc2)cc1)C(=O)Cn1c(CCc2cccc(F)c2F)nc(=O)c2ccccc21 | 68% |
| Cc1nc(-c2nc(NCCc3c(C)noc3C)ncc2-c2ccsc2)sc1C | 85% |
| Cc1ccc2[nH]cc(/C=C/C(=O)NC3CCC(CCN4CCc5ccc(C#N)cc5CC4)CC3)c2c1.Cl (stereo unspecified) | 49% |
| CS(=O)(=O)N1CC2(CCN(CCC(NC(=O)NCc3ccccc3Cl)c3ccc(Cl)c(Cl)c3)CC2)c2ccccc21 (stereo unspecified) | 98% |
| CN1CCC(c2c[nH]c3ccc(NC(=O)Nc4ccc(-c5ccncc5)c(Cl)c4Cl)cc23)CC1 | 19% |

| SMILES | Inhibition |
| --- | --- |
| c1csc(-c2nc(N3CCCCC3)ncc2-c2ccsc2)n1 | 72% |
| COc1ccc(S(=O)(=O)Nc2ccc(C(=O)NCc3ccc(C(F)(F)F)cc3)cc2)cc1N1CCN(CC2CC2)CC1.O=C(O)C(F)(F)F | 1% |
| O=C(/C=C/c1ccc(Cl)c(Cl)c1)NCCCCCN1CCC(NC(=O)NC2CCCC2)CC1 | 31% |
| O=C(Nc1ccc(S(=O)(=O)NCCCN2CCOCC2)cc1)c1cc(-c2ccccc2)[nH]n1 | 29% |
| COc1ccc2[nH]c(C(=O)Nc3ccc4[nH]c(-c5ccccc5)nc4c3)cc2c1.O=C(O)C(F)(F)F | 23% |
| O=C(/C=C/c1ccc(Cl)c(Cl)c1)NCCCCCN1CCC(NC(=O)c2ccc(F)c(F)c2)CC1 | 20% |
| COc1ccc(CN2CCC(NCc3cccc([N+](=O)[O-])c3)CC2)cc1.O=C(O)C(F)(F)F | 3% |
| CC(C)(C)c1ccc(NC(=O)c2ccc(CN3CCCN(Cc4ccc(F)cc4)CC3)cc2)cc1.O=C(O)C(F)(F)F | 7% |
| NC(=O)c1cccc(CNC(=O)NC[C@H]2CN(Cc3ccc(Cl)c(Cl)c3)CCO2)c1 | 65% |
| CCCCC(=O)Nc1nc2ccc([N+](=O)[O-])cc2s1 | 69% |
| Cl.O=C(/C=C/c1ccccc1F)NC1CCC(CCN2CCc3ccc(-c4cccnc4)cc3CC2)CC1 (stereo unspecified) | 5% |
| Cc1cc(OCC2CCN(c3ncc(C(=O)Nc4ccccc4)cc3Cl)CC2)ccc1F | 87% |
| CC[C@H]1CN2CCc3c([nH]c4ccccc34)[C@@H]2C[C@@H]1CC1c2cc(OC)c(OC)cc2CCN1C.Cl (stereo partly specified) | 45% |
| Oc1ccc2[nH]cc(C3CCN(CCC(c4ccccc4)c4ccccc4)CC3)c2c1 | 42% |
| O=C(Nc1cccc(-c2nn3ccccc3c2-c2ccnc(Nc3ccccc3)n2)c1)c1c(F)cccc1F | 98% |
| Cc1cc(NC(=O)c2cccs2)ccc1OC1CCN(Cc2ccccc2)CC1.O=C(O)C(F)(F)F | 91% |
| O=C(NC1CC1)c1ccc(Cn2c(SCc3cccc(Cl)c3)nc3ccccc3c2=O)cc1 | 70% |
| COc1cc(C(=O)Nc2nc3ccccc3[nH]2)ccc1OCC(=O)Nc1cccc(C(F)(F)F)c1 | 33% |
